# CHX counter = Cycloheximide Counterscreen for Small Molecule Inhibitors of Shiga Toxin; cell reporter, cycloheximide protein synthesis inhibition counterscreen; max response, %; actives 12% (n = 300,000); in the data active = max response mostly above about 13%, no sharp cut-off; inactive = mostly below about 14%; note: read at 38.3 µM for the half of the compounds with a filed dose; 0% is about no effect
# Shiga toxin inh = A qHTS for Small Molecule Inhibitors of Shiga Toxin. actives 9.2% (n = 290,000). Vero cells, Shiga toxin protein synthesis inhibition reporter. inhibition, % at 38.7 µM. AID 2315, 2010; in the data active = inhibition mostly above about 28%, no sharp cut-off; inactive = mostly below about 43%; note: 0% is about no effect
# Pf growth 96h = Primary qHTS for delayed death inhibitors of the malarial parasite plastid, 96 hour incubation; actives 6.9% (n = 320,000); Potency, µM (highest dose often 28.7 µM), without a hit: at the highest dose activity change, negative = inhibition, hits mostly inhibitors; P. falciparum luciferase reporter growth, 96 h; AID 504834, 2011; note: potency is the fitted concentration of half-maximal effect; % is set by controls: 0 for no effect and ±100 for the full control effect
#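 Plates of compound plus infected erythrocytes (2% hematocrit, 0.05% parasitemia final) incubate 96 hours, 37 C, 5% CO2. Detection reagent added; reduced luminescence from the parasites' luciferase reporter flags inhibition.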
# NS1 function inh = qHTS Assay for Inhibitors of Influenza NS1 Protein Function; actives 0.4% (n = 270,000); Potency, µM (doses to about 46.1 µM), for inactives: at the highest dose activity, positive = more growth; calls by dose curve; note: potency is the fitted concentration of half-maximal effect; actives are rising curves; nearly all actives have a fitted effect of over 50% in size
#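 S. cerevisiae expressing influenza A NS1, grown in glucose, washed, then diluted 1:100 into pH 6.0 -URA galactose medium with 23 nl compound. Growth recovery read as OD600; NS1-free strain serves as control.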
# Pf growth 48h = Primary qHTS for delayed death inhibitors of the malarial parasite plastid, 48 hour incubation; actives 5.9% (n = 310,000); P. falciparum luciferase growth in erythrocytes, 48 h; Potency, µM (highest dose often 28.7 µM), for inactives: at the highest dose activity change, negative = inhibition, actives largely listed as inhibitors; AID 504832, 2011; note: potency is the fitted concentration of half-maximal effect; % is set by controls: 0 for no effect and ±100 for the full control effect
#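 First compound was added to culture medium, then infected red cells at 0.1% parasitemia and 2% hematocrit (final). After incubation at 37 C under 5% CO2, luciferase detection reagent was dispensed and light output recorded.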
# SARS PLP yeast = qHTS of Yeast-based Assay for SARS-CoV PLP. actives 0.19% (n = 330,000). S. cerevisiae expressing SARS-CoV PLpro, growth rescue. Potency, µM (highest dose often 32.9 µM), without a hit: at the top dose activity, positive = growth rescue, hits mostly activators. AID 485353, 2010; calls by dose curve; note: potency is the fitted concentration of half-maximal effect; 0% is about no effect; nearly all actives have a fitted effect of over 55% in size
# * hit, by the source's call; i = inactive; ? = inconclusive; / = not tested or not shown. Only some compounds are listed: those with a hit (about 21% of all), similar ones and a draw of the others. Unless noted, calls come from the whole dose curve; as a rule, active = well fitted inhibition curve with a large enough effect; inconclusive = small, poorly fitted or top-dose-only effect, or another doubt; inactive = no such curve, though single readings can be large or run the other way.
SMILES,CHX counter,Shiga toxin inh,Pf growth 96h,NS1 function inh,Pf growth 48h,SARS PLP yeast
COc1ccc(/C=C(/NC(=O)c2ccccc2Cl)C(=O)O)cc1,-1,-18,24%,0%,5%,1%
COc1ccc(N(C(C)C(=O)Nc2ccc(S(=O)(=O)N3CCCCC3)cc2)S(C)(=O)=O)cc1 (stereo not drawn),-3,-1,12%,-4%,-16%,13%
O=c1c2ccccc2nc(N2CCN(c3ccccc3)CC2)n1Cc1ccccc1,-7,-17,?,-37%,/,1%
CCOC(=O)c1cn(CC)c2cc(Cl)c([N+](=O)[O-])cc2c1=O,-3,-10,?,2%,13µM*,-1%
CS(=O)(=O)c1ccc2nc(NC(=O)c3ccc(NS(=O)(=O)c4ccc(F)c(F)c4)cc3)sc2c1,15,28,?,3%,77%,2%
COc1cccc(N2CCN(c3cnc4ccccc4n3)CC2)c1,36*,94*,190%,/,185%,-3%
CC1CN(S(=O)(=O)N2CCOCC2)CCN1S(=O)(=O)N1CCOCC1 (stereo not drawn),-2,-3,?,/,1%,0%
COC(=O)C1=CN(c2ccc(F)cc2)C=C(C(=O)OC)C1c1cccc(Br)c1,2,-11,-14%,22%,12µM*,3%
O=C(OCC(=O)N1CCc2ccccc21)c1ccc([N+](=O)[O-])o1,/,/,/,/,/,-8%
O=C1CCN(c2ncccc2[N+](=O)[O-])CC1,-2,-7,32%,/,?,1%
Cc1cc(C)nc(SCC(=O)Nc2ccc3c(c2)OCO3)n1,8,8,?,3%,19%,6%
CCn1cc(C(=O)OCC(=O)N(C)Cc2ccccc2)c(=O)c2ccc(C)nc21,-2,-5,3%,/,12%,-2%
CCS(=O)(=O)c1nc(S(=O)(=O)c2ccc(C)cc2)c(N2CC(C)CC(C)C2)s1 (stereo not drawn),-3,-6,?,19%,?,-5%
CSc1nc(N)n2nc(-c3ccc(Cl)cc3)cc2n1,47*,86*,261%,-5%,151%,-3%
CC(OC(=O)c1cnc2ccccc2n1)c1ccccc1Cl (stereo not drawn),36*,69*,85%,-33%,52%,-2%
Cc1ccc2nc(-c3ccccc3)cc(C(=O)N3CCc4ccccc4C3)c2c1,17,-5,12µM*,0%,9.3µM*,-10%
Oc1ccc(NCc2cccc(OCc3ccc(F)cc3)c2)cc1,24*,45*,14%,7%,?,-3%
O=C(/C=C/c1ccc(S(=O)(=O)NCc2ccco2)cc1)NCc1ccccc1Cl,31*,20*,?,6%,?,21%
CC[C@H](C)[C@H](NC(=O)[C@H](CC(C)C)NC(=O)[C@@H](N)CO)C(=O)NCC(=O)N[C@@H](CCCCN)C(=O)N[C@H](C(=O)O)C(C)C,-4,12,/,/,/,/
Cc1cc(C(=O)Nc2ccccc2)oc1C,39*,121*,?,-26%,253%,-6%
COC(=O)c1ccccc1NC(=S)N(Cc1ccc2c(c1)OCO2)Cc1cc2cccc(C)c2[nH]c1=O,-7,-12,i,?,?,-3%
c1ccc(CC2CCN(Cc3nc(-c4ccccc4)no3)CC2)cc1,15*,29,/,-38%,?,-8%
COc1ccc(-c2cc(=O)oc3c(C)c(OC(C)C(=O)Nc4ccc(CN5CCOCC5)cc4)ccc23)cc1 (stereo not drawn),-2,-4,3.7µM*,5%,7.4µM*,-4%
COc1ccc(Nc2nc(Cl)c(C=O)s2)cc1,9,21,-4%,/,-2%,0%
O=C(CSCc1ccccc1)N/N=C/c1ccccc1OCc1ccccc1,10,32,?,-24%,?,-6%
SMILES,CHX counter,Shiga toxin inh,Pf growth 96h,NS1 function inh,Pf growth 48h,SARS PLP yeast
CCOc1ccccc1NC(=O)CN1CCC(NC(=O)c2ccccc2C)CC1,-5,-6,?,-2%,?,0%
COc1ccccc1NC(=O)CSCc1nc2ccccc2[nH]1,-5,-5,12µM*,1%,?,27%
S=c1[nH]ccn1Cc1ccccc1,-1,37,9%,/,431%,4%
CC(C)NS(=O)(=O)c1ccc(NC(=O)C2CC3C=CC2C3)cc1 (stereo not drawn),-2,13,-2%,12%,-3%,0%
COC(=O)C(Cc1c[nH]c2ccccc12)NC(=O)COc1ccc(Cl)cc1Cl (stereo not drawn),29*,37,/,/,/,/
Cn1c(SCc2nc3ccccc3c(=O)[nH]2)nc2ccccc21,17*,53,-12%,-5%,11%,-2%
CCCC(=O)O[C@]1(C(=O)CCl)[C@@H](C)C[C@H]2[C@@H]3CCC4=CC(=O)C=C[C@]4(C)[C@@]3(F)C(=O)C[C@@]21C,-1,29,1.3µM*,?,1.7µM*,1%
Cc1ccc(NC(=O)CCSc2ccccc2)c(C)c1,24*,55*,?,-2%,3%,0%
CNC(=O)c1cccn(Cc2cc(C(F)(F)F)cc(C(F)(F)F)c2)c1=O,4,-2,?,/,-12%,-8%
COc1ccc(N(CC(=O)NCc2cccnc2)S(=O)(=O)c2ccc(C)c([N+](=O)[O-])c2)cc1,-2,-8,?,-10%,13%,0%
COc1cc(CC(=O)OCn2nnc3ccccc3c2=O)cc(OC)c1OC,10,-6,21%,/,-3%,1%
CN(C(=O)CSc1n[nH]c(-c2cccs2)n1)C1CCS(=O)(=O)C1 (stereo not drawn),/,/,-5%,/,0%,3%
CCOC(=O)c1cnc(-n2nc(C)cc2C)nc1N(CC)CC,7,14,/,-98%,12µM*,-8%
CN(C)CCCOc1ccc(Cl)cc1Br,-2,-9,-1%,4%,-7%,-2%
Nc1ccccc1C(=O)NNC1=C(C(=O)C(F)(F)F)CCC1,46*,95*,59%,1%,?,0%
CCOC(=O)C1(CCc2ccccc2)CCN(Cc2ccc3c(c2)OCCO3)CC1,-4,12,10µM*,1%,2%,-2%
O=C(Nc1ccc(Cc2ccncc2)cc1)C1CC1,-1,27,-18%,4%,-10%,-1%
Cc1ccc(NC(=O)c2cccc(Cl)c2)nc1,29*,161,49%,-8%,73%,5%
O=C(CSc1nnc(NC2CCCCC2)s1)Nc1ccc(N2CCOCC2)cc1,21*,41*,1%,21%,17%,-1%
Nc1nnc(CSCc2ccc(Cl)cc2)s1,-3,-11,-10%,2%,3%,-22%
Cc1cc(C)c2oc(C(=O)N3CCN(C)CC3)cc(=O)c2c1,-7,1,?,1%,-43%,-2%
Cc1ccc(-c2csc3nc[nH]c(=S)c23)cc1C,1,-8,10µM*,27%,?,?

# From PubChem BioAssay
